Experiment [1] has as its system Plasmodium falciparum Sir2 (PF13_0152, Sir2A). Nature of the experiment: Plasmodium falciparum Sir2A binding compounds – biochemical, small-molecule microarray, 635 nm fluorescence, primary screen (AID 1098).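 Also: score merges spot fluorescence intensity with its signal-to-noise ratio.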 To be noted: fluorescence 635 nm, higher = more signal.
Experiment [2] in a line: probe aDKK1 binding to arrayed compounds – biochemical, biotinylated probe, 635/667 nm fluorescence, primary screen (AID 1099).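 Also: score merges 667nm spot fluorescence with signal to noise across triplicate slides.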 Conditions: small-molecule microarray, higher = more signal.
Experiment [3] is described as follows: probe aCHRDL2 binding to arrayed compounds – biochemical, biotinylated probe, 635/667 nm fluorescence, primary screen (AID 1100). To be noted: small-molecule microarray, higher = more signal.
Experiment [4] in a line: change in splice reporter luminescence, either direction, cell-based, HEK293, spliceosome inhibition project, primary screen (AID 1101).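 Also: HEK293 cells carrying a splicing-competent luciferase reporter gene; test concentration not given here.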 Conditions: HEK293 splicing luciferase reporter, 24 h, higher = more signal, called active from +8 up or from −8 down.
Experiment [5] addresses Fibroblast growth factor 10 (Homo sapiens) (UniProt O15520). The experiment in a line: compounds binding fibroblast growth factor 10 – biochemical, small-molecule microarray, 635 nm fluorescence, primary screen (AID 1102). To be noted: FGF10 binding, fluorescence 635 nm, higher = more signal.
For experiment [6], the system named is glycogen synthase kinase-3 (GSK3A per assay name; protocol says GSK3B). Nature of the experiment: compounds binding glycogen synthase kinase-3 – biochemical, small-molecule microarray, 635 nm fluorescence, GSK3A, primary screen (AID 1103). Also: the record names both GSK3A and GSK3B. To be noted: fluorescence 635 nm, higher = more signal.
The target in experiment [7] is Epidermal growth factor receptor (Homo sapiens) (UniProt P00533). The experiment in a line: compounds binding epidermal growth factor receptor – biochemical, small-molecule microarray, 635 nm fluorescence, primary screen (AID 1104).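 Also: score merges 667 nm emission intensity with spot signal to noise over triplicate slides.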 Conditions: EGFR binding, higher = more signal.
Experiment [8] addresses Follistatin-related protein 3 (Homo sapiens) (UniProt O95633). Nature of the experiment: compounds binding follistatin-related protein 3 – biochemical, small-molecule microarray, 635 nm fluorescence, primary screen (AID 1105).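 Also: score merges emission near 667 nm and signal to noise per printed spot across three slides.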 Conditions: FSTL3 binding, higher = more signal.
For experiment [9], the target named is Dickkopf-related protein 1 (Homo sapiens) (UniProt O94907). Nature of the experiment: small molecules binding DKK1 protein – biochemical, small-molecule microarray, 635 nm fluorescence scan, primary screen (AID 1106).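 Also: score merges emission near 667 nm with signal to noise over three replicate slides.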 Conditions: higher = more signal.
Experiment [10] deals with Inhibin beta A chain (activin A). The experiment in a line: small molecules binding activin A – biochemical, small-molecule microarray, 635 nm fluorescence scan, primary screen (AID 1107).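 Also: mouse activin A protein probed at 4.33 µg/mL on printed slides; score merges bound-protein fluorescence near 667 nm with spot signal-to-noise.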 Conditions: INHBA, higher = more signal.
The test system of experiment [11] is Human papillomavirus type 1a protein E7 (residues 44-93). Nature of the experiment: small molecules binding HPV E7 44-93 – biochemical, small-molecule microarray, residues 44-93, 635 nm fluorescence, primary screen (AID 1108).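 Also: E7 fragment applied at 1 µg/mL in TBST for 1 h at 4 C; score combines spot fluorescence with its signal to noise ratio.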 Conditions: fluorescence 635 nm, higher = more signal.
Experiment [12] in a line: hepatitis C replication reporter changes, two-sided – Huh7 cells, luciferase reporter, HCV replication inhibitor project, primary screen (AID 1109).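 Also: huh7 hepatoma cells harbouring a luciferase neomycin HCV replicon reporter; luciferase luminescence as measure of HCV replicon replication; test concentration not given here.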 Conditions: Huh7 HCV replicon luciferase reporter, 48 h; higher = more signal. A general note: A reporter such as luciferase makes a cellular process visible.
The target of experiment [13] is Left-right determination factor 2 (Homo sapiens) (UniProt O00292). The experiment in a line: small molecules binding LEFTY2 protein – biochemical, small-molecule microarray, 635 nm fluorescence scan, primary screen (AID 1110). To be noted: higher = more signal.
Experiment [14] addresses Calmodulin-1 (Homo sapiens) (UniProt P0DP23). Nature of the experiment: small molecules binding calmodulin-1 with EGTA – biochemical, small-molecule microarray, Cy5-labelled CALM1, profiling panel (AID 1111).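 Also: labelled calmodulin applied in Tris saline Tween buffer holding calcium plus EGTA and DTT.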 Conditions: Cy5-CALM1 binding fluorescence, higher = more signal.
Experiment [15] shares this target. Nature of the experiment: small molecules binding Ca-loaded calmodulin-1 – biochemical, small-molecule microarray, Cy5-labelled CALM1, plus calcium, artefact control for SMM control-protein annotation, profiling panel (AID 1112).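 Also: score merges spot fluorescence with signal to noise from triplicate slides.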 To be noted: Cy5-CALM1 binding fluorescence, higher = more signal.
Experiment [16] in a line: probe aWnt5a binding to arrayed compounds – biochemical, biotinylated probe, 635/667 nm fluorescence, primary screen (AID 1113).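 Also: score merges 667 nm fluorescence intensity with signal-to-noise per printed feature.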 To be noted: small-molecule microarray, higher = more signal.
The nature of experiment [17]: probe aShh binding to arrayed compounds – biochemical, biotinylated probe, 635/667 nm fluorescence, primary screen (AID 1114).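 Also: probe is biotin-labelled aShh protein from a stem cell growth factor screen; measures binding of labelled protein to compounds printed on the slide; score merges feature fluorescence at 667 nm with signal-to-noise.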 To be noted: small-molecule microarray, higher = more signal.
Experiment [18] is described as follows: probe aNog binding to arrayed compounds – biochemical, biotinylated probe, 635/667 nm fluorescence, primary screen (AID 1115).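 Also: probe is biotinylated aNog protein used at 0.15 µg/mL for 1 h at 4 C; z-score combines 667 nm fluorescence of each spot with its signal to noise.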 To be noted: small-molecule microarray, higher = more signal.
The target in experiment [19] is Torsin-1A-interacting protein 1 (Homo sapiens) (UniProt Q5JTV8). Nature of the experiment: compound microarray binding of lysate hLAP1 – cell lysate, small-molecule microarray, COS7 lysate, 635/667 nm fluorescence, primary screen (AID 1116). Conditions: 635 nm fluorescence, higher = more signal.
In experiment [20] the target is Alpha-bungarotoxin (Bungarus multicinctus) (UniProt P60615). The experiment in a line: compounds binding labelled alpha-BTX control protein – biochemical, small-molecule microarray, Alexa647 label, 635/667 nm fluorescence, artefact control for SMM control protein annotation, profiling panel (AID 1117). Conditions: alpha-BTX-A647 binding fluorescence, higher = more signal.

Active and inactive are the calls of the source.

Dickkopf-related protein 1 (Homo sapiens), sequence (O94907 whole entry, looked up): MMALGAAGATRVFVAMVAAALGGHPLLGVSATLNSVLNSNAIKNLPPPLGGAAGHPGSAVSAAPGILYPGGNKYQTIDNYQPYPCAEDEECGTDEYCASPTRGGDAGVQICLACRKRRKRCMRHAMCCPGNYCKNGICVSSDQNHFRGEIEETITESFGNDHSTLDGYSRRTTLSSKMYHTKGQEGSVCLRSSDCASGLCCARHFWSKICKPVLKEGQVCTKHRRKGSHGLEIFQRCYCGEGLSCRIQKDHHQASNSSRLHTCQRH
Follistatin-related protein 3 (Homo sapiens), sequence (O95633 whole entry, looked up): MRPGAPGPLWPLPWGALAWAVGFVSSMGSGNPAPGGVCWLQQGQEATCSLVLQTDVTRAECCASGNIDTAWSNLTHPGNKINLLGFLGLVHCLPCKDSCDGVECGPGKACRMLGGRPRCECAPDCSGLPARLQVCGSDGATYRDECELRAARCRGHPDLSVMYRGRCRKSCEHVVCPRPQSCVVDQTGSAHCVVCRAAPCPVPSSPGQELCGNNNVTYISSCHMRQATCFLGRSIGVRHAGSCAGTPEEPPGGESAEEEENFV
Alpha-bungarotoxin (Bungarus multicinctus), sequence (P60615 whole entry, looked up): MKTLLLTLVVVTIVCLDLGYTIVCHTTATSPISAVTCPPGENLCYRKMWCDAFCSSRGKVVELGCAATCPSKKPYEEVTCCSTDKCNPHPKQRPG
Fibroblast growth factor 10 (Homo sapiens), sequence (O15520 whole entry, looked up): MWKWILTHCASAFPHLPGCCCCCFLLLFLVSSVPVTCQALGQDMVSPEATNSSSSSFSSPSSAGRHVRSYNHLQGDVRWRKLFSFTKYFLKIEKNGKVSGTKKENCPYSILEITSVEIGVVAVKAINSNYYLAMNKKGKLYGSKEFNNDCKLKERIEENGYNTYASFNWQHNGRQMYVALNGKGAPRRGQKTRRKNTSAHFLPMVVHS
Left-right determination factor 2 (Homo sapiens), sequence (O00292 whole entry, looked up): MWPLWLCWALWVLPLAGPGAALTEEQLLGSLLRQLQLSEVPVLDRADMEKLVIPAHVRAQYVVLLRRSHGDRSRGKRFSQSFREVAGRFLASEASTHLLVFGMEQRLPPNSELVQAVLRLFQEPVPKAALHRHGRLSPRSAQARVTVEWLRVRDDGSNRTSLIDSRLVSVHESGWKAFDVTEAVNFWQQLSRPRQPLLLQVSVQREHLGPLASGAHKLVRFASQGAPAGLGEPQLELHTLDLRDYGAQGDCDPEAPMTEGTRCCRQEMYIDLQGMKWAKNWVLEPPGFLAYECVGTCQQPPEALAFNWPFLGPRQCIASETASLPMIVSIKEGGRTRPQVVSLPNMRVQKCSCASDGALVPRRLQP
Torsin-1A-interacting protein 1 (Homo sapiens), sequence (Q5JTV8 whole entry, looked up): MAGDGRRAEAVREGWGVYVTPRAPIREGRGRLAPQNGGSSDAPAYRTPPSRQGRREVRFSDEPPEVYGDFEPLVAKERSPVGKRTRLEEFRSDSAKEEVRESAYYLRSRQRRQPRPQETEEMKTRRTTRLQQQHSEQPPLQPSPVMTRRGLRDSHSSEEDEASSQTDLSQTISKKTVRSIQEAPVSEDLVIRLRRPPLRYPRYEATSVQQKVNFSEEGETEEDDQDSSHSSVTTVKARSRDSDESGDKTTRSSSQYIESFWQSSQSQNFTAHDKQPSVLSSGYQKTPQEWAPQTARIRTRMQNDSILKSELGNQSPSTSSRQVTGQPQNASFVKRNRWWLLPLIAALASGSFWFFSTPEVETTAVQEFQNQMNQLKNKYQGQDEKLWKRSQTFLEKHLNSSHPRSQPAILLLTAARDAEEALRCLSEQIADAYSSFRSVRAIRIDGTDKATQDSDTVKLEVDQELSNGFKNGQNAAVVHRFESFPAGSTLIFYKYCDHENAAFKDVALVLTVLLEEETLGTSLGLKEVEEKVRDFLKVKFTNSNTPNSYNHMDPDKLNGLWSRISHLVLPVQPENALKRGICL
Epidermal growth factor receptor (Homo sapiens), sequence (P00533 whole entry, looked up): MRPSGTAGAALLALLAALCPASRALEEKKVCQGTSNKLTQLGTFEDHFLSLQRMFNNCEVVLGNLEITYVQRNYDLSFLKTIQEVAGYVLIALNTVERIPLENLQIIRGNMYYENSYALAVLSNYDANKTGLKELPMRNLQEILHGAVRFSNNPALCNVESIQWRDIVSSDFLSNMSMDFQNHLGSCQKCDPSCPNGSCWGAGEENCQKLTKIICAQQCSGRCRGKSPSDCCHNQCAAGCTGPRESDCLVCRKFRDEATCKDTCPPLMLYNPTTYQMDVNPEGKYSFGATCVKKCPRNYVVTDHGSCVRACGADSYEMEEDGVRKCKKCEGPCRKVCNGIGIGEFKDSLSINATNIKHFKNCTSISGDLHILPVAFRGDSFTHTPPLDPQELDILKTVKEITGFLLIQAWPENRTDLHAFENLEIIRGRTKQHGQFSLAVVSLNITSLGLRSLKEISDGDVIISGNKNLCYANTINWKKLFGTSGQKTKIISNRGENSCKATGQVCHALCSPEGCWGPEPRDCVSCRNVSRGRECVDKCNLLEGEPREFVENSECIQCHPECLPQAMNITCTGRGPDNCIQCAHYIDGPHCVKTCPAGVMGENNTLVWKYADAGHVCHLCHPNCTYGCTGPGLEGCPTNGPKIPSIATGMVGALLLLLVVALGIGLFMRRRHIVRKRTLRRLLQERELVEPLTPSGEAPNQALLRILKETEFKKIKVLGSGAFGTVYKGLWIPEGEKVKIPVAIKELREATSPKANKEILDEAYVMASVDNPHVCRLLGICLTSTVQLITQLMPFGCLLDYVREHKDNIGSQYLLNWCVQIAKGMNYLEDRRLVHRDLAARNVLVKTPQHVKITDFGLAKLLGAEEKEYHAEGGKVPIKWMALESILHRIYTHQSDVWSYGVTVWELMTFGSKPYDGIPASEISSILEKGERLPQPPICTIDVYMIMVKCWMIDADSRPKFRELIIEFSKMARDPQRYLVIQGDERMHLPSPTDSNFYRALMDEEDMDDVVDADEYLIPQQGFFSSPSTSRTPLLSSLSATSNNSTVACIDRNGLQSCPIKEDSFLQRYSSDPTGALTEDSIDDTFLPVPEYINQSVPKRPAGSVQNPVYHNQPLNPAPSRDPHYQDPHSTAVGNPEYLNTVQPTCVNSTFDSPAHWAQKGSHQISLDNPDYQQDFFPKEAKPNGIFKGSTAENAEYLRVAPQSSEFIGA

Consider `COC(=O)C1=C(C)N(Cc2ccccc2)[C@]23O[C@](C(=O)OC)(C(=O)N2[C@@H]1c1ccccc1)[C@H]1CCOC(=O)[C@H]13`, for which the composite z-score is 0.539 in experiment [1]; 0.057 in [2]; -0.733 in [3]; 1.1 in [5]; 0.466 in [6]; 0.482 in experiment [7]. Further, the composite z-score in experiment [8] is 0.63; in experiment [9] it was 0.971; in experiment [10], 0.521; in experiment [11] it was 0.0415; in experiment [13], 0.548; in [14] it was -0.348. In addition, the composite z-score in experiment [15] is -0.832; in experiment [16], -0.0482; in experiment [17], -0.0769; in [18], 0.171; in experiment [19], 0.333; in experiment [20], 0.0003. In addition, the values for the z-score in experiment [4] and in [12] were -0.236 (inactive) and 0.233, respectively.

`CC(C)CON=C1C[C@@H](O)[C@@H](O)[C@@H]2[C@@H]3C(=O)N([C@@H](C)c4ccccc4)C(=O)[C@@H]3CC[C@H]12`: the composite z-score in experiment [1] is 0.43; in experiment [2] it was -0.325; in experiment [3], -0.565; in experiment [5], 1.07; in experiment [6], 0.778; in experiment [7], 0.39. The composite z-score in [8] was 1.24; in experiment [9], 0.76; in experiment [10], -0.204; in experiment [11], 1.36; in experiment [13], 0.756; in experiment [14], 0.336. For the same compound, the composite z-score in [15] was -0.351; in experiment [16], -0.124; in [17], -0.0011; in experiment [18] it was -0.0308; in [19], 0.619; in experiment [20], 0.922. Besides, the results for the z-score in experiment [4] and in experiment [12] were 0.115 (inactive) and 0.775, respectively.

`COC(=O)[C@@H]1CC[C@H](C)[C@@H](c2ccc(C)cc2)N1C(=O)c1ccc(C=NOC(C)CN2CCCCc3nc(C)c(C)cc32)cc1` (stereo not given in full): the composite z-score in [1] is 0.775; in experiment [2], -0.136; in experiment [3], 0.174; in experiment [5], 0.127; in [6] it was -0.626; in experiment [7] it was 0.598. Moreover, the composite z-score in experiment [8] was 0.0406; in experiment [9], 0.323; in [10], 1.49; in experiment [11], -0.278; in experiment [13], 0.359; in experiment [14] it was -0.0385. The composite z-score in experiment [15] stood at 0.076; in experiment [16], 0.0437; in experiment [17], 0.0893; in experiment [18], 0.0274; in experiment [19], 0.652; in [20], 0.709. For the same compound, the z-score in [4] is -0.423 (inactive); in experiment [12], -3.62.

`COC(=O)c1c(CC[C@@H](CO)NC(=O)N[C@H](Cc2ccccc2)Cn2cc(-c3ccccc3N)nn2)oc(C(C)=O)c1C(=O)OC`: the composite z-score in experiment [1] is 0.326; in experiment [2], 0.759; in experiment [3], 0.886; in experiment [5] it was 0.865; in [6], 0.355; in [7], -0.165. Also, the composite z-score is 0.204 in experiment [8]; -0.299 in experiment [9]; 0.95 in experiment [10]; 0.734 in experiment [11]; -0.104 in experiment [13]; -0.0936 in experiment [14]. In addition, the composite z-score in experiment [15] was -0.656; in [16], -0.001; in experiment [17], 0.0326; in [18], 1.12; in experiment [19], 1.54; in [20], 0.57. Besides, the z-score in experiment [4] is 0.433 (inactive); in experiment [12], -1.35.

For the compound `COc1ccc(O[C@H]2C=C[C@@H](c3ccccc3)O[C@@H]2COC(=O)CCC(C)=NOC[C@@H](C)[C@H](OCc2ccccc2)C(C)C)cc1`, the composite z-score is -0.886 in [1]; -0.366 in [2]; -0.529 in experiment [3]; -0.433 in experiment [5]; -0.662 in experiment [6]; -0.706 in [7]. Moreover, the composite z-score in experiment [8] is -0.629; in [9] it was -0.698; in experiment [10], 0.553; in [11] it was -2.09; in [13], -0.306; in experiment [14] it was -1.65. For the same compound, the composite z-score in experiment [15] is -0.741; in experiment [16] it was -0.0748; in experiment [17], -0.283; in [18], -0.233; in [19] it was -0.956; in experiment [20], -1.04. Besides, the z-score in experiment [4] was 0.292 (inactive); in experiment [12], -0.667.

As to `CC(=O)OC[C@H]1O[C@@H](ON=C(C)CCN2CCc3nc(-c4ccccc4)c(-c4ccccc4)cc3C2)[C@H](OC(C)=O)[C@@H](OC(C)=O)[C@@H]1OC(C)=O`, the composite z-score in experiment [1] was 0.625; in experiment [2], -0.119; in [3], -0.413; in experiment [5], 0.917; in experiment [6], 1.22; in [7], 0.525. In addition, the composite z-score is 0.979 in experiment [8]; 0.525 in experiment [9]; -0.0877 in experiment [10]; 1.32 in experiment [11]; 0.687 in experiment [13]; 0.328 in [14]. Also, the composite z-score was -0.697 in [15]; 0.0215 in experiment [16]; -0.0362 in experiment [17]; -0.295 in experiment [18]; 0.358 in experiment [19]; 0.74 in experiment [20]. In addition, the z-score in experiment [4] is 0.522 (inactive); in experiment [12], -2.07.

As to `CC(C)=NOCc1cccc(-c2cc(-c3ccccc3)no2)c1`, the composite z-score was 0.379 in experiment [1]; -0.208 in [2]; -0.609 in experiment [3]; 0.637 in experiment [5]; 0.787 in [6]; -0.137 in experiment [7]. For the same compound, the composite z-score is 0.597 in [8]; 0.494 in [9]; -0.21 in experiment [10]; 0.332 in experiment [11]; 0.71 in experiment [13]; 0.0463 in experiment [14]. In addition, the composite z-score in experiment [15] was -0.823; in experiment [16], -0.0874; in experiment [17], 0.0952; in experiment [18], -0.161; in [19], 0.237; in [20] it was 0.553. The z-score in [4] is 0.342 (inactive); in experiment [12], -0.149.

For `CO[C@H]([C@@H](C)[C@H](OC)c1ccccc1)[C@H](C)[C@@H](OC)[C@H](C)C(C)=O`, the composite z-score was -0.275 in experiment [1]; -0.442 in experiment [2]; -0.117 in experiment [3]; 0.173 in [5]; -0.641 in [6]; -0.577 in experiment [7]. The composite z-score in experiment [8] is -0.523; in [9] it was 0.345; in experiment [10] it was 0.782; in [11], -0.431; in experiment [13], 0.402; in experiment [14] it was -1.1. Besides, the composite z-score in experiment [15] is -0.0474; in [16] it was 0.0101; in experiment [17], -0.367; in experiment [18] it was -0.0286; in [19] it was -0.482; in experiment [20] it was -0.847. For the same compound, the results for the z-score in experiment [4] and in [12] were 0.116 (inactive) and 1.14, respectively.

Source of the values: PubChem BioAssay.
